Source: publication PMC5540273 (PLoS ONE, 2017)

What follows are molecules tested on TSSK1B. Conditions: concentration: 1 μM, replicates: in singlicate; n = 1.
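Also: KINOMEscan kinase panel screen.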

SMILES | %Inh [%]
Cn1cc(-c2ccc3c(c2)CCN3C(=O)Cc2cccc(Cl)c2)c2c(N)ncnc21 [GSK2606590] | 20
COc1ccc(-c2coc3ccc(-c4nnc(SCc5ccc(OC)c(C(F)(F)F)c5)o4)cc23)cc1 | 0
CCS(=O)(=O)c1ccc(OC)c(Nc2nccc(-c3c(-c4cccc(NC(=O)c5c(F)cccc5F)c4)nn4ncccc34)n2)c1 [GSK326180] | 23
O=C(Nc1cccc(-c2nn3ccccc3c2-c2ccnc(Nc3cccc(C(F)(F)F)c3)n2)c1)c1c(F)cccc1F [GSK292658] | 2
NCCCC(NC(=O)c1cc(Br)c(-c2ccnc3[nH]ccc23)s1)c1ccccc1.O=C(O)C(F)(F)F.O=C(O)C(F)(F)F (stereo not shown) [GSK1287544] | 17
CC(=O)Nc1nc2cnc(Nc3cc(NC(=O)c4cccc(C5(C#N)CC5)c4Cl)ccc3C)nc2s1 | 0
COc1ccc(CNC(=O)NC2CCN(c3ccnc(Nc4ccc(F)cc4)n3)CC2)cc1 [GSK1379788] | 1
Clc1ccc(-c2nn3ncccc3c2-c2ccnc(Nc3ccc4c(c3)OCCO4)n2)cc1 [GW829116] | 0
CC(C)(C)c1ccc2nccc(Nc3cccc(O)c3)c2c1 [GW856795] | 0
COc1cc(Nc2nccc(N3CCC(NC(=O)Nc4cccc(C(C)=O)c4)C3)n2)cc(OC)c1OC (stereo not shown) [GSK1379753] | 6
COc1cc(Nc2nccc(-c3c(-c4cccc(NC(=O)c5c(F)cccc5F)c4)nn4ccccc34)n2)cc(OC)c1OC [GSK323521] | 0
COc1cccc(NC(=O)NC2CCN(c3ccnc(Nc4cc(OC)c(OC)c(OC)c4)n3)C2)c1 (stereo not shown) [GSK1379763] | 3
O=C(O)C(F)(F)F.O=C(O)C(F)(F)F.O=c1[nH]ccc2nc(N[C@@H]3CCCNC3)nc(Nc3ccc(S(=O)(=O)N4CCOCC4)cc3)c12 [GSK2177277] | 95.1
CCCCc1nn2ncccc2c1-c1ccnc(Nc2ccc(N3CCN(C)CC3)cc2)n1 [GW684941] | 9
CN(c1ccc(NC(=O)Nc2cc(C(F)(F)F)ccc2F)cc1)c1ccnc(Nc2ccc(S(N)(=O)=O)cc2)n1 [GW809893] | 5
Nc1ncc(-c2cccnc2)c2scc(-c3ccc4c(c3)CCN4C(=O)Cc3ccccc3)c12 [GSK683281] | 20

SMILES | %Inh [%]
Cc1ccc(C(=O)Nc2ccc(Nc3ccnc4cc(-c5nccs5)ccc34)cc2O)cc1.Cl [GW494702] | 13
COc1cc(Nc2nccc(N3CCC(NC(=O)c4cc5ccccc5s4)C3)n2)cc(OC)c1OC (stereo not shown) [GSK1379760] | 0
O=C(Nc1cccc(-c2nn3ccccc3c2-c2ccnc(Nc3cccc(F)c3)n2)c1)c1c(F)ccc(F)c1Cl [GSK357952] | 0
CN(C)Cc1ccc(-c2ccc3c(Nc4ccc(Oc5ccccn5)cc4)ccnc3c2)o1 [GW567148] | 0
CNC(=O)c1ccccc1Nc1nc(Nc2ccc(N3CCOCC3)cc2)ncc1Cl.Cl [GSK1576028] | 15
Cl.Cl.NCC(NC(=O)c1cc(-c2ccccc2)c(-c2ccnc3[nH]ccc23)s1)c1ccccc1 (stereo not shown) [GSK1321561] | 0
COc1ccc(Nc2nccc(N3CCC(NC(=O)Nc4cccc(OC)c4)C3)n2)cc1 (stereo not shown) [GSK1379742] | 0
COC(=O)Nc1nc2cc(Oc3ccc(NC(=O)Nc4cc(C(F)(F)F)ccc4F)cn3)ccc2[nH]1.Cl.Cl [GW681170] | 0
O=C(Nc1n[nH]c2cc(-c3ccoc3)ccc12)C1CC1 [SB-738481] | 0
CSc1cccc2c(-c3ccncn3)c(-c3ccc(F)cc3)nn12 [GW514786] | 0
c1ccc(Oc2ccc(Nc3ccnc4cc(-c5ccc(CNCCN6CCOCC6)o5)ccc34)cc2)nc1 [GW567145] | 0
Nc1ncnc2c1nc(-c1ccccc1)n2-c1ccccc1 [SKF-97293] | 2
Cl.c1ccc(-c2ccc3c(Nc4ccc5[nH]ccc5c4)ccnc3c2)nc1 [GW440138] | 0
Cl.NC(=O)c1cccc(Nc2nccc(Nc3ccc(Oc4c(Cl)cccc4Cl)c(Cl)c3)n2)c1 [GW659009] | 8
Cc1occc1-c1ncc(OC[C@@H](N)Cc2c[nH]c3ccccc23)cc1-c1ccc2[nH]nc(C)c2c1.O=C(O)C(F)(F)F [GSK682037] | 16
